The target of assay [1] is T1, Serine/threonine-protein kinase TBK1 (Homo sapiens) (UniProt Q9UHD2).
T1 sequence (whole entry): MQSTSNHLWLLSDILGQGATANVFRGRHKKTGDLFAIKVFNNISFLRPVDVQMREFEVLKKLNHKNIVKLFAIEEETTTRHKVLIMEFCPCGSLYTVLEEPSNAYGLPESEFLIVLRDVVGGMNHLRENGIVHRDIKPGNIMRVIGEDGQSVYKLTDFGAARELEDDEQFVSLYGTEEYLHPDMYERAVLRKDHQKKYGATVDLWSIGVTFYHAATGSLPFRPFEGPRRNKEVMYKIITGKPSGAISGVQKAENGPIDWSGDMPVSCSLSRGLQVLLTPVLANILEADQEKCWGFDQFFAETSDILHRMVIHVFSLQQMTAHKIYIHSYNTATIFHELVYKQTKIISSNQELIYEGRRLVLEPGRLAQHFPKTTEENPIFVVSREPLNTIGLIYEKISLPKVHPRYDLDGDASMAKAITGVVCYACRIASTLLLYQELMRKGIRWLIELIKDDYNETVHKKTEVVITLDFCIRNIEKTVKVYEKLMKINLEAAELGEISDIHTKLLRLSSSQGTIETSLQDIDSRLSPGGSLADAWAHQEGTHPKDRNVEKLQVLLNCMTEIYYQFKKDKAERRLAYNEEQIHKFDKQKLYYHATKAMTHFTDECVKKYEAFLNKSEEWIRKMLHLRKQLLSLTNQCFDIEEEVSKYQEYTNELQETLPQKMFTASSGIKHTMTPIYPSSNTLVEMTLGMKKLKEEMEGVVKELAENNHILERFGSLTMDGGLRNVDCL
Particulars: at 10 µM.

In assay [2] the target is T2, TGF-beta receptor type-1 (Homo sapiens) (UniProt P36897).
T2 sequence (whole entry): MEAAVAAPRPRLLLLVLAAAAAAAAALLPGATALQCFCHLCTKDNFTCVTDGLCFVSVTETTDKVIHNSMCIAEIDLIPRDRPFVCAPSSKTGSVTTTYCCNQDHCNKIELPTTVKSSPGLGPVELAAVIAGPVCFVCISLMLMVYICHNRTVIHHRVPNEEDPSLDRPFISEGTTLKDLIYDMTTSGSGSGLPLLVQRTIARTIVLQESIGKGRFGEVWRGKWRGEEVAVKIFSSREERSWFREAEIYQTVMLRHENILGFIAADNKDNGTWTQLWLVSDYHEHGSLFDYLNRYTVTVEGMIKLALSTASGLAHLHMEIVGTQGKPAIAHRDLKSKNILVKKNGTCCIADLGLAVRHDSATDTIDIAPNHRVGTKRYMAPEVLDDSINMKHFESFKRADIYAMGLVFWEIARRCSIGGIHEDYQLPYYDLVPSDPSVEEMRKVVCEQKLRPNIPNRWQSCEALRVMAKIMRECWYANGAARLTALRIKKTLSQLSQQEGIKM
Particulars: at 1 µM.

Assay [3] addresses T2, TGF-beta receptor type-1 (Homo sapiens). Particulars: at 10 µM.
Assay [4] addresses Insulin-like growth factor 1 receptor (Homo sapiens) (UniProt P08069). Particulars: at 1 µM.
Assay [5] has the same target. Particulars: at 10 µM.
Assay [6] concerns the target T3, Inhibitor of nuclear factor kappa-B kinase subunit alpha (Homo sapiens) (UniProt O15111).
T3 sequence (whole entry): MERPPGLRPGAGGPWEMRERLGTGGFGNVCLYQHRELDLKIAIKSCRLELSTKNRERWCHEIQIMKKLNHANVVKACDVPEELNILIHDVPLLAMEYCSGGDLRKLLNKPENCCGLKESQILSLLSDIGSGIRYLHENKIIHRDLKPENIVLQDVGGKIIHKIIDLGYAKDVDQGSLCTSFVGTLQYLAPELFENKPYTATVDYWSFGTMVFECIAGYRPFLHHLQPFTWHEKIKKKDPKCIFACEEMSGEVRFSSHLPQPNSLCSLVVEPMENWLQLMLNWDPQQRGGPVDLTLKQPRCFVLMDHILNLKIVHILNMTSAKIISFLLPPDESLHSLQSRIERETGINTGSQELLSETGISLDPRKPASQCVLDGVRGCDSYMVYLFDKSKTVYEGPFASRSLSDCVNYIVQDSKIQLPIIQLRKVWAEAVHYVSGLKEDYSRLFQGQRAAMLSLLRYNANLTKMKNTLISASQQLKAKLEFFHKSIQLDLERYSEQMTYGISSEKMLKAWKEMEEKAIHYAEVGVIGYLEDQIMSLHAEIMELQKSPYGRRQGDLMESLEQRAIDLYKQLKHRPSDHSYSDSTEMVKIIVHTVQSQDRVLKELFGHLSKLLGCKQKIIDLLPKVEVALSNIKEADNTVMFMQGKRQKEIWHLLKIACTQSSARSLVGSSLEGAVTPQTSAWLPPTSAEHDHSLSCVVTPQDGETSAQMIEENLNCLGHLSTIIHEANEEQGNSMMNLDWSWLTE
Particulars: at 1 µM.

For assay [7], the target named is T3, Inhibitor of nuclear factor kappa-B kinase subunit alpha (Homo sapiens). Particulars: at 10 µM.
Assay [8] addresses T4, Inhibitor of nuclear factor kappa-B kinase subunit beta (Homo sapiens) (UniProt O14920).
T4 sequence (whole entry): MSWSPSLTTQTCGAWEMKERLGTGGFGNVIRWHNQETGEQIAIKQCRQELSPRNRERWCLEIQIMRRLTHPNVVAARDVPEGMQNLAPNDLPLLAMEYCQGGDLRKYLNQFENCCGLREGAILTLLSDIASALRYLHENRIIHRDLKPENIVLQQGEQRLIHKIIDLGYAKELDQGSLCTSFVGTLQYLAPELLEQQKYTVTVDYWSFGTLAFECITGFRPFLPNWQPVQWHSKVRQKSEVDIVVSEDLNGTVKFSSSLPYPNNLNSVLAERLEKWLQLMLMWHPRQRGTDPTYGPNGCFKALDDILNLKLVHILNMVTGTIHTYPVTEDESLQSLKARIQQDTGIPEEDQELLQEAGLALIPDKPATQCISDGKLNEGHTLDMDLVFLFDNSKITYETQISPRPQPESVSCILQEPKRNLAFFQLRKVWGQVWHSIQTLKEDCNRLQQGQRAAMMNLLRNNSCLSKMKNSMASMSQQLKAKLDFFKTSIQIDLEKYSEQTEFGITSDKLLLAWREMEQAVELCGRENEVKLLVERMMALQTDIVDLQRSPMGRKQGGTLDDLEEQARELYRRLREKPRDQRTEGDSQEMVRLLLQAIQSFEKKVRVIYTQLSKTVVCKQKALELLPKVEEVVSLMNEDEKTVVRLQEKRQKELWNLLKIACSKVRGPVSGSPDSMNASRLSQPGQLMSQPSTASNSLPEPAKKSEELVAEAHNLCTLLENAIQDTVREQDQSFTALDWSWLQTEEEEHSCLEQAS
Particulars: at 1 µM.

Assay [9] concerns the target T4, Inhibitor of nuclear factor kappa-B kinase subunit beta (Homo sapiens). Particulars: at 10 µM.
In assay [10] the target is Insulin receptor (Homo sapiens) (UniProt P06213). Particulars: at 1 µM.
Sequence of Insulin receptor (Homo sapiens) (P06213 28-758 limits assumed): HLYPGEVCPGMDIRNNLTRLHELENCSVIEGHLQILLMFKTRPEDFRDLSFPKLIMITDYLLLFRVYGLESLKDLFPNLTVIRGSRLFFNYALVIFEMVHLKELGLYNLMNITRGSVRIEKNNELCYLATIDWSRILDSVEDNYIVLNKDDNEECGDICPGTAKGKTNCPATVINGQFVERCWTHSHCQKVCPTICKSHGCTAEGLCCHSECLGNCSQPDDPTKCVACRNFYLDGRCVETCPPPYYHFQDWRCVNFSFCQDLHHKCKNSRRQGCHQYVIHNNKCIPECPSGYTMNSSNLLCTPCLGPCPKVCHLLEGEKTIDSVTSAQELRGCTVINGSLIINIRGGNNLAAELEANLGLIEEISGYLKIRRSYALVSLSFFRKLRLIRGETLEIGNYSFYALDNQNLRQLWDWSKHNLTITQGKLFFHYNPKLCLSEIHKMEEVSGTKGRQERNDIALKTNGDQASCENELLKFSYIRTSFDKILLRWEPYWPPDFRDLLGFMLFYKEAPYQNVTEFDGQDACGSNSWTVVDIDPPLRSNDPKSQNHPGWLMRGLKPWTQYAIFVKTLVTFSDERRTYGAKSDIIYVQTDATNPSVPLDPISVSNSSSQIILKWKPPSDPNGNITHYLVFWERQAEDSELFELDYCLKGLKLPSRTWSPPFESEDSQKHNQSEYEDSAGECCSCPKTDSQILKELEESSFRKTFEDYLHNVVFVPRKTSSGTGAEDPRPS
Sequence of Insulin receptor (Homo sapiens) (P06213 763-1382 limits assumed): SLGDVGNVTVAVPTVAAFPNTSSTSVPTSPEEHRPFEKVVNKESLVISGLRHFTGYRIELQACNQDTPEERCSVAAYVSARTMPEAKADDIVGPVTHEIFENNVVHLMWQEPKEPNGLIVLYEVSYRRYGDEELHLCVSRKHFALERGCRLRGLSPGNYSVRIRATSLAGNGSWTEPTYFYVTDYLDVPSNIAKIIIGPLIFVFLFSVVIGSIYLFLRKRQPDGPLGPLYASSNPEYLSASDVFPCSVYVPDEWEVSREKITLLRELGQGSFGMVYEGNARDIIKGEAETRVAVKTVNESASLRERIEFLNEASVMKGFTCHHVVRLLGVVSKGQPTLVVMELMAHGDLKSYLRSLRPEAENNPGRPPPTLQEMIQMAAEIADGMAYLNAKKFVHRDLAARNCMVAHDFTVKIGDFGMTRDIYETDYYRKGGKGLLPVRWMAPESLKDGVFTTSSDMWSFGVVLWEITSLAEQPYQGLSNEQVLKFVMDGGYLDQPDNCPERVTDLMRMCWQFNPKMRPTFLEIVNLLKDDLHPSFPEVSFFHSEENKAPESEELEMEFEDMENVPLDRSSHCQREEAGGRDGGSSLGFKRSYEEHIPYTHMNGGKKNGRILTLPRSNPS

Sequence of Insulin-like growth factor 1 receptor (Homo sapiens) (P08069 31-736 limits assumed): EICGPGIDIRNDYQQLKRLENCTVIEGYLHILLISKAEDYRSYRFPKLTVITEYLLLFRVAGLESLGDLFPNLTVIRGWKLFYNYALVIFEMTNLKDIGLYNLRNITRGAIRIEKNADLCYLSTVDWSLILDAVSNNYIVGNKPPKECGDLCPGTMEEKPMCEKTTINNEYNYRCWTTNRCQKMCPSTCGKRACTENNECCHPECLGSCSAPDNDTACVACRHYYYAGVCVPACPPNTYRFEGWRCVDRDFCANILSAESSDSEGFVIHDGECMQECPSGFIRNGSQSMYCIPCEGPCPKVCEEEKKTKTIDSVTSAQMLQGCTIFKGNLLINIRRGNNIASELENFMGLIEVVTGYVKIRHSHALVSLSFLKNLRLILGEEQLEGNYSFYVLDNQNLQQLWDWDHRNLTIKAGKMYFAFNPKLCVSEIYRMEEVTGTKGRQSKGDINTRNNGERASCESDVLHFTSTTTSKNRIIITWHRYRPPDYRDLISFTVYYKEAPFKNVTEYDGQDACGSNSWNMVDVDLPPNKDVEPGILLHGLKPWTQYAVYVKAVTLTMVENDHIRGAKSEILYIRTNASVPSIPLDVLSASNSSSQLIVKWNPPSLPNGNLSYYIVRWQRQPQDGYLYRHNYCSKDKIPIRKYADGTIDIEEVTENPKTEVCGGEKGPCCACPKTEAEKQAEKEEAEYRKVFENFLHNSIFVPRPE
Sequence of Insulin-like growth factor 1 receptor (Homo sapiens) (P08069 741-1367 limits assumed): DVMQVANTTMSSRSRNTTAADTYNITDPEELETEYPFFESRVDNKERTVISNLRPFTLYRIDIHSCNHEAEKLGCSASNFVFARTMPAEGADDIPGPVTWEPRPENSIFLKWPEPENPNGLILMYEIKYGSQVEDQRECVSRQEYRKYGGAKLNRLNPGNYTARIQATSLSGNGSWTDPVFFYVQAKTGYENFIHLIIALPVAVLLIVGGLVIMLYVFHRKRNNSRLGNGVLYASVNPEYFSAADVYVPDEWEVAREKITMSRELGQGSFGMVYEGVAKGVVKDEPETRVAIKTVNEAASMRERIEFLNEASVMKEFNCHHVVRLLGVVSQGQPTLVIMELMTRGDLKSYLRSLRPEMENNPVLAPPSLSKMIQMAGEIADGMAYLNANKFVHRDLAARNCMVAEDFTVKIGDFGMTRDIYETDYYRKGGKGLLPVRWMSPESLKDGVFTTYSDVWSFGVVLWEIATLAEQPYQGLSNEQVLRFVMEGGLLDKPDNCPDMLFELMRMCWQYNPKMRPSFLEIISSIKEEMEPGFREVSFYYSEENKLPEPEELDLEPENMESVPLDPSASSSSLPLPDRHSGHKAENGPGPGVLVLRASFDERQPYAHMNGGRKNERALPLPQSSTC

Consider `CCOc1cc2ncnc(Nc3cccc(Br)c3)c2cc1OCC`, for which the residual activity in assay [1] was 33%; in assay [2], 89%; in [3] it was 81%; in assay [4], 104%; in [5], 100%; in assay [6], 108%. Also, the residual activity was 108% in assay [7], 97% in assay [8], 82% in assay [9] and 104% in assay [10].

Usually residual activity stands for the signal under treatment as a percentage of the control signal.
